The results in this text go back to PubChem BioAssay (NCATS).

Records with an inconclusive call do not appear. Active and inactive are the calls of the source. The call rests on the fitted dose curve; in most records, active means well fitted inhibition curve with a large enough effect; inconclusive means small, poorly fitted or top-dose-only effect; inactive means no such curve, though single readings can be large or run the other way.
On the % scale 0 is the no-effect control and ±100 the full control effect; potency means the concentration at half of the fitted maximal effect.

Chain of Cytochrome P450 3A7 (Homo sapiens) (P24462 whole entry, looked up): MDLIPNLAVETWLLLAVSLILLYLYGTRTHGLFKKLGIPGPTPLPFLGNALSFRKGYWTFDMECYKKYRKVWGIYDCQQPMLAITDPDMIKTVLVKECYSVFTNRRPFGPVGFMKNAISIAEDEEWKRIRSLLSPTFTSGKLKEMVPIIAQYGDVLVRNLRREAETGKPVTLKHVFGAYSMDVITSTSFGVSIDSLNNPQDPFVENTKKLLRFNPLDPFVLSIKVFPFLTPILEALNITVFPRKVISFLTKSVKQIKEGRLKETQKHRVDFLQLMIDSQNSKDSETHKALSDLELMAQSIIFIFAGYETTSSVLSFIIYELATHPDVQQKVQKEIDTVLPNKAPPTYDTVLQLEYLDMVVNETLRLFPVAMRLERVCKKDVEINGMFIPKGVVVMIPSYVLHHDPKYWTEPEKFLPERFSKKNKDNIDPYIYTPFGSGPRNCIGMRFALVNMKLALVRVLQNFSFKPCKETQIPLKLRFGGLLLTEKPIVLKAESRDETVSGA

In the test the target is Cytochrome P450 3A7 (Homo sapiens) (UniProt P24462). The test is described as follows: Cytochrome P450 family 3 subfamily A member 7 (CYP3A7) small molecule antagonists: luciferase biochemical qHTS assay (AID 1963596). Further: nearly all actives have a fitted effect of over 40% in size. Conditions: P450-Glo CYP3A7 enzyme luminescence, 1 h; series mostly up to 57.4 µM; activity change, negative = inhibition: at the top concentration. In short, it runs like this:
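Recombinant CYP3A7 P450-Glo luminescent assay: enzyme-proluciferin substrate mix preincubated with compound 10 min at room temperature, reaction started with NADPH regeneration system for 1 h. Luciferin detected by luminescence; ketoconazole as positive control.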
(qHTS replaces the single test concentration by a dilution series.)
For the compound `O=C(Nc1ccc(Br)cc1)c1cc(Br)c(Br)s1`, the “activity change, negative = inhibition” value is -13.6% (inactive). As for `C[S+](=O)([O-])Nc1ccc(-c2ccc3nc(-c4cccc(OC(F)(F)F)c4)[nH]c3c2)cc1`, the “activity change, negative = inhibition” value is 1.4% (inactive).

On to `Cc1cc(C)cc(NC(=O)Cn2c(=O)n(-c3ccc(C)c(C)c3)c(=O)c3oc4ccccc4c32)c1`, for which the “activity change, negative = inhibition” value is -23.7% (inactive). Still for that read-out and setting: the result for `CCOC(=O)N1c2ccc(C(F)(F)F)cc2C(N(Cc2cc(C(F)(F)F)cc(C(F)(F)F)c2)C(=O)OC)CC1CC` (stereo not given) reads -13.2% (inactive); that for `O=C(c1ccc(OC(F)F)c(C#Cc2ccccn2)c1)N1Cc2cccnc2C1`, 0% (inactive). With `Cc1ccc(C)c(Nc2nc3nonc3nc2Nc2cccc(C)c2C)c1`, the “activity change, negative = inhibition” value was 3.21% (inactive). As for `CC(C)[C@H](N)C(=O)O`, the “activity change, negative = inhibition” value was -0.829% (inactive).

Take `Fc1ccc(CN2CCC(Nc3ccc(C(F)(F)F)nn3)CC2)cc1F`: the “activity change, negative = inhibition” value was -15.1% (inactive). On the same count and under the same terms, in the case of `COC(C(=O)N1Cc2[nH]nc(NC(=O)c3ccc(N4CCN(C)CC4)cc3)c2C1)c1ccccc1` (stereo not given) it was -14.3% (inactive); in that of `CCCCCCCCCCCCCCCCNc1ccc(C(=O)O)cc1`, -0.451% (inactive); in that of `OCCOCCOCCO`, -8.33% (inactive). Take `Cc1ccc(C(=O)c2cn(CC(=O)Nc3ccc4c(c3)OCCO4)c3nc(C)ccc3c2=O)cc1`: the “activity change, negative = inhibition” value is -31% (inactive). Take `FC(F)OC(Cl)C(F)(F)F` (stereo not given): the “activity change, negative = inhibition” value is 3.01% (inactive). Still for that read-out and setting: the result for `OCC=Cc1ccccc1` reads 0% (inactive). For the compound `C[C@H](CCCC(C)(C)O)[C@H]1CC[C@H]2[C@@H]3CC=C4C[C@@H](O)CC[C@]4(C)[C@H]3CC[C@]12C`, the “activity change, negative = inhibition” value was 2.19% (inactive). On to `CC(C)(C)NS(=O)(=O)c1cncc(-c2cc(F)c3nc(N)nn3c2)c1`, for which the “activity change, negative = inhibition” value is -0.305% (inactive). For `Nc1nccs1`, the “activity change, negative = inhibition” value is -8.65% (inactive).

`COc1cc(C(=O)NC(=S)Nc2cccc(NC(=O)c3ccccc3)c2)cc(OC)c1OC`: the “activity change, negative = inhibition” value was -13.4% (inactive). Take `CN1C(=O)OC(C)(C)C1=O`: the “activity change, negative = inhibition” value was -5.08% (inactive). As for `CCC[C@H](N[C@@H](C)C(=O)N1[C@H](C(=O)O)C[C@@H]2CCCC[C@@H]21)C(=O)O`, the “activity change, negative = inhibition” value is -15.9% (inactive). Take `CNc1ccc([N+](=O)[O-])cc1-n1cnc(-c2ccc(C(F)(F)F)cc2)c1`: the “activity change, negative = inhibition” value was 27.7% (inactive). The same measure, in the same setting: in the case of `CCOC(C)OCC` it was -2.17% (inactive). With `CC(C)OC(=O)N1CCC(Oc2ncnc3c2cnn3-c2ccc(S(C)(=O)=O)cc2F)CC1`, the “activity change, negative = inhibition” value is -17.1% (inactive).

`Nc1ncnc2c1c(-c1ccc(Cl)cc1)nn2-c1cccc(-c2cnnn2Cc2cccc(-c3ccccc3)c2)c1`: the “activity change, negative = inhibition” value was -2.15% (inactive). On to `Oc1ccc(C2(c3ccccc3F)CCC(F)(F)CC2)cc1`, for which the Potency is 5.01 µM (active). On to `NC(=O)OCC(O)COc1ccc(Cl)cc1` (stereo not given), for which the “activity change, negative = inhibition” value is 36.4% (inactive). Consider `CC1(C#N)CCN(c2c(C(=O)N3CCC(C(=O)C4CC4)CC3)cnc3ccc(F)cc23)CC1`, for which the “activity change, negative = inhibition” value was 0% (inactive). In the case of `Nc1ncnc2c1ncn2[C@H]1O[C@@H](C(=O)N2CCN(CC(=O)Nc3cccc4c3CNC4=O)CC2)[C@H](O)[C@@H]1O`, the “activity change, negative = inhibition” value is -20.3% (inactive). On to `CCc1ccc(CN(Cc2ccco2)C(=O)COc2ccccc2Cl)cc1`, for which the “activity change, negative = inhibition” value was 10.1% (inactive). As to `NS(=O)(=O)c1ccc(NC(=O)Nc2ccc(F)cc2)cc1`, the “activity change, negative = inhibition” value was -0.134% (inactive). Turning to `CCC(Cc1c(I)cc(I)c(O)c1I)C(=O)O` (stereo not given), the Potency was 16.9 µM (active). Take `COc1ccc(OC)c(-c2ccc(NC(=O)c3ccncc3F)cc2)c1`: the “activity change, negative = inhibition” value is -23.3% (inactive). With `Cc1cc(C(C)Nc2ccccc2C(=O)O)c2nc(N3CCOCC3)cc(=O)n2c1` (stereo not given), the “activity change, negative = inhibition” value was 0% (inactive). On the same count and under the same terms, the result for `COc1ccc(C=CC(=O)O)cc1` reads 2.44% (inactive); that for `CN(C)CC1CCOC1(c1ccccc1)c1ccccc1` (stereo not given), 16.7% [at 23.9 µM] (inactive); that for `CN1CCc2cc(Cl)c(O)cc2[C@@H](c2cccc3c2OCC3)C1`, 0% (inactive). Turning to `CC(C)(F)C[C@@H](N[C@@H](c1ccc(-c2ccc(S(C)(=O)=O)cc2)cc1)C(F)(F)F)C(=O)NC1(C#N)CC1`, the “activity change, negative = inhibition” value is -25.9% (inactive). For the compound `CC(=O)Oc1cc(C(F)(F)F)ccc1C(=O)O`, the “activity change, negative = inhibition” value was -17% (inactive). Take `COC(=O)c1c(-c2ccc(Cl)cc2)noc1N1CCN(c2ccccc2OC)CC1`: the “activity change, negative = inhibition” value is -26.8% (inactive). For `COc1ccc2cc(Br)ccc2c1`, the “activity change, negative = inhibition” value was 0% (inactive).
